# Assay results: the supplement of paper PMC8728848
# About 410 targets per protein were measured; listed, in parts, are those with the strongest signals and a random draw of the rest.
# B1: Siglec-9 (Homo sapiens), Q9Y336 (protein)
# chain: MLLLLLPLLWGRERAEGQTSKLLTMQSSVTVQEGLCVHVPCSFSYPSHGWIYPGPVVHGYWFREGANTDQDAPVATNNPARAVWEETRDRFHLLGDPHTKNCTLSIRDARRSDAGRYFFRMEKGSIKWNYKHHRLSVNVTALTHRPNILIPGTLESGCPQNLTCSVPWACEQGTPPMISWIGTSVSPLDPSTTRSSVLTLIPQPQDHGTSLTCQVTFPGASVTTNKTVHLNVSYPPQNLTMTVFQGDGTVSTVLGNGSSLSLPEGQSLRLVCAVDAVDSNPPARLSLSWRGLTLCPSQPSNPGVLELPWVHLRDAAEFTCRAQNPLGSQQVYLNVSLQSKATSGVTQGVVGGAGATALVFLSFCVIFVVVRSCRKKSARPAAGVGDTGIEDANAVRGSASQGPLTEPWAEDSPPDQPPPASARSSVGEGELQYASLSFQMVKPWDSRGQEATDTEYSEIKIHR
# Columns and labels:
# Experiment in all cases: glycan array binding signal (z-score within array); higher = stronger binding
# Conditions in all cases: glycan notation: IUPAC condensed, linker removed
# Fuc(a1-2)Gal = target: Fuc(a1-2)Gal
# How it was run: (§1)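 The binding signal is a Z-score computed within each array and averaged over linkers. Arrays of the same protein sequence at different concentrations or buffers were also averaged together. Data originate from 3228 arrays in the Consortium for Functional Glycomics database, kept only where the protein sequence was available.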
# [1] = target: Fuc(a1-2)Gal(b1-4)[Fuc(a1-3)]GlcNAc
# How it was run: as §1
# [2] = target: Fuc(a1-2)Gal(b1-4)[Fuc(a1-3)]GlcNAc(b1-2)Man(a1-3)[Fuc(a1-2)Gal(b1-4)[Fuc(a1-3)]GlcNAc(b1-2)Man(a1-6)]Man(b1-4)GlcNAc(b1-4)[Fuc(a1-6)]GlcNAc
# How it was run: as §1
# Fuc(a1-2)[Gal(a1-3)]Gal = target: Fuc(a1-2)[Gal(a1-3)]Gal
# How it was run: as §1
# [3] = target: Fuc(a1-2)[Gal(a1-3)]Gal(b1-4)[Fuc(a1-3)]GlcNAc(b1-3)GalNAc
# How it was run: as §1
# [4] = target: Fuc(a1-2)[GalNAc(a1-3)]Gal(b1-3)GalNAc(b1-3)Gal(a1-4)Gal(b1-4)Glc
# How it was run: as §1
# Fuc(a1-3)GlcNAc = target: Fuc(a1-3)GlcNAc
# How it was run: as §1
# [5] = target: Fuc(a1-3)[Gal(b1-4)]GlcNAc(b1-3)Gal(b1-4)[Fuc(a1-3)]GlcNAc
# How it was run: as §1
# [6] = target: Fuc(a1-3)[Gal(b1-4)]GlcNAc(b1-6)GalNAc
# How it was run: as §1
# [7] = target: Fuc(a1-3)[Gal(b1-4)]GlcNAc6S
# How it was run: as §1
# [8] = target: Fuc(a1-3)[Gal3S(b1-4)]GlcNAc6S
# How it was run: as §1
# [9] = target: Gal(b1-3)GalNAc(a1-3)[Fuc(a1-2)]Gal(b1-4)Glc
# How it was run: as §1
# [10] = target: Gal(b1-3)GlcNAc(b1-3)Gal(b1-4)GlcNAc(b1-6)[Gal(b1-3)GlcNAc(b1-3)]Gal(b1-4)Glc
# How it was run: as §1
# [11] = target: Gal(b1-3)[Neu5Ac(a2-6)]GalNAc
# How it was run: as §1
# Gal(b1-4)GlcNAc = target: Gal(b1-4)GlcNAc
# How it was run: as §1
# [12] = target: Gal(b1-4)GlcNAc(b1-2)Man(a1-3)[Gal(b1-4)GlcNAc(b1-2)Man(a1-6)][Gal(b1-4)GlcNAc(b1-4)]Man(b1-4)GlcNAc(b1-4)[Fuc(a1-6)]GlcNAc
# How it was run: as §1
# [13] = target: Gal(b1-4)GlcNAc(b1-2)Man(a1-6)Man(b1-4)GlcNAc(b1-4)GlcNAc
# How it was run: as §1
# [14] = target: Gal(b1-4)GlcNAc(b1-3)Gal(b1-4)GlcNAc(b1-3)GalNAc
# How it was run: as §1
# Gal(b1-4)GlcNAc6P = target: Gal(b1-4)GlcNAc6P
# How it was run: as §1
# Gal4S(b1-4)GlcNAc = target: Gal4S(b1-4)GlcNAc
# How it was run: as §1
# [15] = target: GlcNAc(b1-3)Gal(b1-4)GlcNAc(b1-2)Man(a1-3)[GlcNAc(b1-3)Gal(b1-4)GlcNAc(b1-2)Man(a1-6)]Man(b1-4)GlcNAc(b1-4)GlcNAc
# How it was run: as §1
# GlcNAc(b1-3)GalNAc = target: GlcNAc(b1-3)GalNAc
# How it was run: as §1
# [16] = target: GlcNAc(b1-3)[GlcNAc(b1-6)]Gal(b1-4)GlcNAc
# How it was run: as §1
# [17] = target: GlcNAc(b1-4)Gal(b1-4)GlcNAc
# How it was run: as §1
# [18] = target: GlcNAc(b1-4)[GlcNAc(b1-6)]GalNAc
# How it was run: as §1
# [19] = target: GlcNAc(b1-6)Gal(b1-4)GlcNAc
# How it was run: as §1
# [20] = target: Man(a1-2)Man(a1-3)[Man(a1-2)Man(a1-6)]Man(a1-6)[Man(a1-2)Man(a1-2)Man(a1-3)]Man
# How it was run: as §1
# [21] = target: Man(a1-3)[Man(a1-6)]Man(a1-6)[Man(a1-3)]Man(b1-4)GlcNAc(b1-4)GlcNAc
# How it was run: as §1
# [22] = target: Neu5Ac(a2-3)Gal(b1-3)GalNAc6S
# How it was run: as §1
# [23] = target: Neu5Ac(a2-3)Gal(b1-3)GlcNAc(b1-6)GalNAc
# How it was run: as §1
binder,measurement,setting,value
B1,glycan array binding signal (z-score),Fuc(a1-2)Gal,-0.211
same,glycan array binding signal (z-score),[1],-0.153
same,glycan array binding signal (z-score),[2],-0.277
same,glycan array binding signal (z-score),Fuc(a1-2)[Gal(a1-3)]Gal,-0.193
same,glycan array binding signal (z-score),[3],-0.269
same,glycan array binding signal (z-score),[4],-0.125
same,glycan array binding signal (z-score),Fuc(a1-3)GlcNAc,-0.293
same,glycan array binding signal (z-score),[5],0.166
same,glycan array binding signal (z-score),[6],-0.063
same,glycan array binding signal (z-score),[7],3.1
same,glycan array binding signal (z-score),[8],-0.041
same,glycan array binding signal (z-score),[9],-0.434
same,glycan array binding signal (z-score),[10],-0.039
same,glycan array binding signal (z-score),[11],-0.173
same,glycan array binding signal (z-score),Gal(b1-4)GlcNAc,-0.244
same,glycan array binding signal (z-score),[12],-0.418
same,glycan array binding signal (z-score),[13],-0.333
same,glycan array binding signal (z-score),[14],-0.054
same,glycan array binding signal (z-score),Gal(b1-4)GlcNAc6P,-0.074
same,glycan array binding signal (z-score),Gal4S(b1-4)GlcNAc,-0.304
same,glycan array binding signal (z-score),[15],-0.042
same,glycan array binding signal (z-score),GlcNAc(b1-3)GalNAc,-0.152
same,glycan array binding signal (z-score),[16],-0.322
same,glycan array binding signal (z-score),[17],0.012
same,glycan array binding signal (z-score),[18],-0.132
same,glycan array binding signal (z-score),[19],-0.081
same,glycan array binding signal (z-score),[20],-0.055
same,glycan array binding signal (z-score),[21],-0.007
same,glycan array binding signal (z-score),[22],1.05
same,glycan array binding signal (z-score),[23],0.961
